# Results taken from PubChem BioAssay AID720494 (Broad Institute, 2013).
# The list shows a part of the results. Calls of active or inactive are those of the source. No cut-off is given here; in the data, nearly all actives have AC50 up to about 14 µM.
# Assay: compounds quenching or disrupting AlphaScreen beads readout – biochemical, cherry-picked samples, luminescence, artefact control, dose response (AID 720494)
# Details: AlphaScreen interference counter-screen, signal luminescence; series mostly up to 12 µM; activity change, negative = inhibition: at the top concentration
SMILES,"activity change, negative = inhibition",AC50
Cc1ccc(NC(=S)N(CCCN2CCCC2)Cc2cccn2Cc2ccc(Cl)cc2)cc1,-4.08% (inactive),–
CCN(CC)CCOc1ccc2c(c1)C(=NNC(=O)c1ccccn1)c1cc(OCCN(CC)CC)ccc1-2,-27.8% (inactive),–
COc1ccc2[nH]c3c(C)c4cc[n+](C)cc4c(C)c3c2c1,-36.2% (inactive),–
COc1ccc(N2CCN(C3CCCCC3NS(=O)(=O)c3ccccc3)CC2)cc1 (stereo not drawn),-23.3% (inactive),–
COc1ccc2sc(N(CCCN(C)C)C(=O)c3ccc(S(=O)(=O)N(C)C4CCCCC4)cc3)nc2c1,-35.2% (inactive),–
Cc1cc(N=Nc2ccc3ccccc3c2)ccc1O,–,11.2 µM (active)
COc1ccc(-c2ccc3[nH]c4c(c3c2)CCN2C[C@H]3[C@H](C)ON(C)[C@H]3C[C@@H]42)cc1,-4.62% (inactive),–
O=C(NCCc1cccc(F)c1)C1CCCN(c2nc3ccccc3s2)C1 (stereo not drawn),4.51% (inactive),–
CN(C)CCNC(=O)c1cccc(-c2cnc3c(NC=O)cc(-c4cccc(C(F)(F)F)c4)cn23)c1,-35% (inactive),–
Cc1c(C)n(Cc2ccc(Cl)cc2)c2ccc(C(=O)NCCCN3CCOCC3)cc12,-29.8% (inactive),–
C[C@H]1CN([C@@H](C)CO)C(=O)c2c(c3ccccc3n2C)-c2ccccc2CO[C@@H]1CN(C)Cc1ccc2c(c1)OCCN2C,-19.3% (inactive),–
COc1ccc2c(c1)c(=Cc1ccc(N(C)C)cc1)c1cc(-c3ccccc3)[n+](C)n12,–,3.02 µM (active)
Cc1ccc(Nc2cc(C)nc3c(C)ccc([N+](=O)[O-])c23)cc1,-19.2% (inactive),–
